Screening results deposited in PubChem by National Center for Advancing Translational Sciences (NCATS).
Sampled rows, rich in hits. Any-hit rate of the full collection: about 2.8%.
ATXN2 expr inh = inhibitors of ATXN2 expression; 0.72% of 360,000 active; AID 1745845; Potency, µM (series often up to 57 µM), hits mostly inhibitors; HEK-293 ATXN2-luciferase reporter, luminescence, 24 h; also: nearly all actives have a fitted effect of over 55% in size
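qHTS (up to 57 uM final) was run with 24 h compound exposure of reporter cells at 37 °C. Each well was multiplexed: SteadyGlo luminescence measured ATXN2-luciferase expression after a fluorogenic Gly-Phe-AFC viability readout (25 uM final).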
Six1-Eya2 blk = inhibitors of human Six1/Eya2 interaction | Q15475+O00167 | AlphaScreen GST-Six1/His-Eya2 binding, biochemical; stronger effect = lower value | activity change, % (no concentration beside the values) | 0.56% of 360,000 active | AID 651725; in the data active = activity change below about -65%; inconclusive = mostly about -30% to -63%
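Compounds are tested against tagged Six1 and Eya2 proteins bridged by glutathione donor and nickel acceptor beads; after a one-hour incubation at 37 °C without light, AlphaScreen emission is recorded.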
ATXN viability = reduces viability in counter-screen for ATXN expression inhibitors; S2 cells (HEK-293 line with an ATXN2-luciferase reporter) viability, CellTiter-Fluor protease fluorescence, 24 h; Potency, µM (highest dose often 56.7 µM), usual class: cytotoxic; 0.49% of 400,000 active; also: nearly all actives have a fitted effect of over 40% in size
HepG2 viability = kills HepG2 cells in TGF-b inhibitor counter-screen; Potency, µM (series often up to 46.1 µM), hits mostly cytotoxic; HepG2 CAGA-GFP viability, ATP luminescence, 18 h; AID 588856; 0.76% of 410,000 active
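HepG2 CAGA-GFP cells (1000/well, DMEM with 1% FBS) received compound, then TGF-beta at 500 pg/mL final, and were incubated 18 hours at 37 degrees C. Viability was read by CellTiter-Glo luminescence. Media-only wells were set as complete cell-killing and DMSO as no toxicity.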
CtBP-E1A inh = inhibitors of CtBP/E1A interaction | AlphaScreen GST-E1A/His-CtBP binding, 1536-well; stronger effect = lower value | activity change, % (no concentration beside the values) | 0.49% of 340,000 active; in the data active = activity change below about -65%; inconclusive = mostly about -30% to -63%
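Homogeneous bead-based format: GST-tagged E1A captured on glutathione donor beads, His-tagged CtBP on nickel acceptor beads; compounds precede bead addition by 2 h at 37 °C.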
TGFb inhibitor = TGF-b pathway inhibition. 1.2% of 410,000 active. AID 588855. Potency, µM (top dose mostly 46.1 µM), actives largely listed as inhibitors. HepG2 CAGA-GFP TGF-b/SMAD3 reporter, GFP fluorescence, 18 h; TGF-beta stimulated, 500 pg/mL final; also: nearly all actives have a fitted effect of over 65% in size
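GFP signal (ex488/em500-530) from TGF-beta-stimulated HEPG2 CAGA-GFP cells, 500 pg/mL final, 18 h at 37 degrees C in DMEM plus 1% FBS, normalized to unstimulated and DMSO-stimulated controls.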
Hits are given with their value; - = inactive; ? = inconclusive; . = no result shown. Unless noted, calls follow the shape of the dose curve; as a rule, active = well fitted curve in the direction sought with a large enough effect; inconclusive = small, poorly fitted or top-dose-only effect, or another doubt; inactive = no such curve, though single readings can be large; an effect the other way counts as inactive or inconclusive.

SMILES	ATXN2 expr inh	Six1-Eya2 blk	ATXN viability	HepG2 viability	CtBP-E1A inh	TGFb inhibitor
CCCCCCCCN1[C@@H](CC(=O)OC)c2ccc(/C=C/C(=O)OC)cc2S1(=O)=O	.	.	.	-	.	-
Cc1cccc(Cn2cccc2CNS(=O)(=O)c2ccc(C)c(C)c2)c1	?	.	-	-	.	17.8µM
Cc1c(C(=O)NCCCc2ccncc2)cnn1-c1nccc(-c2ccccc2F)n1	.	.	-	.	.	.
CCN1C(C(=O)c2ccccc2)=C(OC(=O)c2ccccc2OC)c2ccccc2S1(=O)=O	?	.	?	4.47µM	.	10µM
COc1ccc(CNC(=O)Cn2cnc3c(SC)nc(N)nc32)cc1	-	-	-	-	-	-
COc1cc([N+](=O)[O-])cc(/C=N\NC(=O)C2COc3ccccc3O2)c1O (configuration not stated)	.	-88.9	?	-	.	-
O=C(NCc1cc(C(F)(F)F)ccc1Cl)c1cccc2c1C(=O)c1ccc(N3CCCCC3)cc1S2(=O)=O	-	-	-	-	-	-
COc1ccc(C2=Nn3c(nnc3-c3ccco3)SC2)cc1OC	-	-71.2	-	-	-87.1	-
CC(C)=CCc1c(O)cc(O)c2c(=O)c3c(CC=C(C)C)c(O)ccc3oc12	?	-	25µM	16µM	-	4µM
NC(=S)N1OC[C@@H]2COc3ccc4ccccc4c3[C@@H]21	14µM	-	-	-	-	?
COc1ccc(/C=C2\SC(N)=NC2=O)cc1	-	-	-	-	-	-
Cc1cc(C)cc(OCC(=O)N2N=C(C(F)(F)F)CC2(O)C(C)(C)C)c1 (configuration not stated)	?	-	-	17.8µM	-	?
COc1ccc(NC(=O)CN2C(=O)C(C)(C)c3cc(S(=O)(=O)N4CCCCC4)ccc32)cc1Cl	-	.	?	-	.	-
Cn1cc(CN2CCC(C3(c4ccccn4)NC(=O)N(CC4CCCO4)C3=O)CC2)c2ccccc21 (configuration not stated)	.	.	-	.	.	.
COc1cc(=O)n2c(c1C(=O)N(C)Cc1nonc1C)CCN(C(=O)c1cc(C)cc(C)c1)CC2	.	.	-	.	.	.
Cn1cc(C(N)=O)c2ccccc21	-	-	-	-	-	-
CN1CCN(c2cc3c(c4c2[nH]c2ccccc24)C(=O)CC(C)(C)C3)CC1	?	-	?	11.2µM	-	?
S=c1[nH]nc(-c2ccccn2)n1/N=C/c1c(Cl)cccc1Cl	-	-80	-	-	-	-
CC1CCN(C(=O)COC(=O)/C=C/c2ccc([N+](=O)[O-])cc2)CC1	-	-	-	-	?	?
COc1cc(C=O)cc(OC)c1[N+](=O)[O-]	.	.	.	-	.	-
COc1ccc2cc(-c3nc(-c4ccc(S(C)=O)cc4)[nH]c3-c3ccncc3)ccc2c1 (configuration not stated)	-	.	.	.	.	.
COc1cccc(/C=N/NC(=O)Cn2nc(C)c([N+](=O)[O-])c2C)c1O	15.8µM	-94.6	?	-	-93.9	-
CCOC(=O)c1cnn(-c2ccc(OC)cc2)c1C1CCN(C(=O)OC(C)(C)C)CC1	-	.	-	-	.	?
COc1cc(NC(=O)c2cccc3c(-c4cnn(C)c4)coc23)cc(OC)c1OC	18µM	-	?	-	-	-
COc1cc(OC)c(Nc2c3c(nc4nc(-c5cccs5)nn24)CCCC3)cc1Cl	-	.	28.2µM	-	.	?
CCCCC(CC)CNC(=O)CCCc1nnc2n(CCC)c(=O)c3sccc3n12 (configuration not stated)	-	.	17.8µM	-	.	?
COCC(=O)Nc1cc(C(=O)N2CC3CCCC2C3)c2c(c1)nc(-c1ccncc1)n2C (configuration not stated)	.	.	-	.	.	.
COc1cc2c(cc1OC)-c1cc(Nc3ccc(C(=O)O)cc3)nc(=O)n1CC2	-	?	-	-	-	-
COc1cccc(C(=O)N/N=C/C(Br)=C/c2ccccc2)c1	-	-	?	-	-87.9	?
Cc1ccc(OCC(=O)Nc2cc(-c3nc4ccccc4[nH]3)ccc2C)c(C)c1	-	.	-	-	.	-
